In PubChem BioAssay (NCATS):
Results filed as inconclusive are left out. Active and inactive are the calls of the source. Unless noted, calls follow the shape of the dose curve; as a rule, active = well fitted curve in the direction sought with a large enough effect; inconclusive = small, poorly fitted or top-dose-only effect, or another doubt; inactive = no such curve, though single readings can be large; an effect the other way counts as inactive or inconclusive.

Experiments:
[1] = qHTS for differential inhibitors of proliferation of Plasmodium falciparum line 3D7 (AID 1876);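 also: parasite growth measured after three days of culture; 0% = vehicle wells and -100% = reference inhibitor wells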
[2] = qHTS for differential inhibitors of proliferation of Plasmodium falciparum line D10 (AID 1877);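 also: parasites grown with compound for 72 h before DNA staining; plate controls were vehicle wells for no effect and reference inhibitor wells for full effect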
[3] = qHTS for differential inhibitors of proliferation of Plasmodium falciparum line Dd2 (AID 1882); conditions: Potency: Plasmodium falciparum Dd2 proliferation inhibition;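 also: series mostly up to about 29 µM; plate controls were DMSO vehicle for no effect and 0.29 µM artemisinin for full effect; nearly all actives have a fitted effect of over 65% in size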
How it was run: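 Dd2-infected erythrocytes (0.3% parasitemia, 2.5% hematocrit final) incubated with compound 72 h at 37 C, 5% CO2; lysed with saponin/Triton buffer containing SYBR Green I, incubated overnight in the dark, then read by fluorescence (485/535 nm). Normalized to 0.29 uM artemisinin and DMSO.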

[4] = qHTS for differential inhibitors of proliferation of Plasmodium falciparum line W2 (AID 1883); conditions: Potency: Plasmodium falciparum W2 proliferation inhibition;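 also: parasites grown with compound for 72 h before lysis and staining; 0% = vehicle wells and -100% = control inhibitor wells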
[5] = qHTS for differential inhibitors of proliferation of Plasmodium falciparum line HB3 (AID 1886); conditions: Potency: Plasmodium falciparum HB3 proliferation inhibition;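 also: parasites grown with compound for 72 h before SYBR Green readout; plate controls were vehicle for no effect and reference inhibitor for full effect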
[6] = qHTS Assay for Modulators of Human Peripheral Myelin Protein 22 (PMP22) Expression/Activity (AID 1967; active = well fitted curve in the direction sought with a large enough effect in the signal ratio; the % refers to the signal ratio;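 also: 0% = untreated cells and 100% end not stated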)
How it was run: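 Readout is the corrected green/red luminescence ratio after 24 h compound exposure, normalised to untreated cells (0%). Engineered MSC80 mouse Schwann cells express green luciferase from the mouse Pmp22 promoter and red luciferase from EF-alpha as internal control.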

[7] = target: Ferritin light chain (Equus caballus) (UniProt P02791); test: qHTS Validation Assay for Identification of Novel General Anesthetics (AID 2323); also: series mostly up to about 77 µM; % is scaled to controls: 0 for no effect and ±100 for the full control effect
Ferritin light chain (Equus caballus), sequence (P02791 2-175 limits assumed): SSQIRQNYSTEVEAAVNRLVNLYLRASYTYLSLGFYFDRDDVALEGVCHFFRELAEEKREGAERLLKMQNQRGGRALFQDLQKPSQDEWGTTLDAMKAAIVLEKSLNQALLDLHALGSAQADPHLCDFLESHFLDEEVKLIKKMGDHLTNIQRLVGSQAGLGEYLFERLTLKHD
How it was run: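 Competitive displacement of the profluorescent anesthetic 1-AMA (50% saturated, PBS) from 10 uM apoferritin, 10 min, room temperature. Activity is normalized 380/535 nm fluorescence; concentration-response fitted with a four-parameter Hill equation.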

[8] = target: ATP-dependent DNA helicase Q1 (Homo sapiens) (UniProt P46063); test: qHTS Validation Assay for Inhibitors of RecQ-Like Dna Helicase 1 (RECQ1) (AID 2353);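 also: plate controls were DMSO vehicle for no effect and enzyme-free control for full effect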
How it was run: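 50 nM RECQ1T1 preincubated 15 min with compound in Tris pH 8.0 buffer with MgCl2, DTT, Tween-20 and 2.5 ug/ml poly(dI-dC); started with 200 nM TAMRA/BHQ-2 forked duplex and 2 mM ATP. Unwinding read as fluorescence (525/598 nm), two reads 2 h apart.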

[9] = target: RecQ-like DNA helicase BLM (Homo sapiens) (UniProt P54132); test: qHTS Validation Assay for Inhibitors of Bloom's syndrome helicase (BLM) (AID 2364);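 also: plate controls were DMSO vehicle for no effect and enzyme-free control for full effect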
RecQ-like DNA helicase BLM (Homo sapiens), sequence (P54132 whole entry, looked up): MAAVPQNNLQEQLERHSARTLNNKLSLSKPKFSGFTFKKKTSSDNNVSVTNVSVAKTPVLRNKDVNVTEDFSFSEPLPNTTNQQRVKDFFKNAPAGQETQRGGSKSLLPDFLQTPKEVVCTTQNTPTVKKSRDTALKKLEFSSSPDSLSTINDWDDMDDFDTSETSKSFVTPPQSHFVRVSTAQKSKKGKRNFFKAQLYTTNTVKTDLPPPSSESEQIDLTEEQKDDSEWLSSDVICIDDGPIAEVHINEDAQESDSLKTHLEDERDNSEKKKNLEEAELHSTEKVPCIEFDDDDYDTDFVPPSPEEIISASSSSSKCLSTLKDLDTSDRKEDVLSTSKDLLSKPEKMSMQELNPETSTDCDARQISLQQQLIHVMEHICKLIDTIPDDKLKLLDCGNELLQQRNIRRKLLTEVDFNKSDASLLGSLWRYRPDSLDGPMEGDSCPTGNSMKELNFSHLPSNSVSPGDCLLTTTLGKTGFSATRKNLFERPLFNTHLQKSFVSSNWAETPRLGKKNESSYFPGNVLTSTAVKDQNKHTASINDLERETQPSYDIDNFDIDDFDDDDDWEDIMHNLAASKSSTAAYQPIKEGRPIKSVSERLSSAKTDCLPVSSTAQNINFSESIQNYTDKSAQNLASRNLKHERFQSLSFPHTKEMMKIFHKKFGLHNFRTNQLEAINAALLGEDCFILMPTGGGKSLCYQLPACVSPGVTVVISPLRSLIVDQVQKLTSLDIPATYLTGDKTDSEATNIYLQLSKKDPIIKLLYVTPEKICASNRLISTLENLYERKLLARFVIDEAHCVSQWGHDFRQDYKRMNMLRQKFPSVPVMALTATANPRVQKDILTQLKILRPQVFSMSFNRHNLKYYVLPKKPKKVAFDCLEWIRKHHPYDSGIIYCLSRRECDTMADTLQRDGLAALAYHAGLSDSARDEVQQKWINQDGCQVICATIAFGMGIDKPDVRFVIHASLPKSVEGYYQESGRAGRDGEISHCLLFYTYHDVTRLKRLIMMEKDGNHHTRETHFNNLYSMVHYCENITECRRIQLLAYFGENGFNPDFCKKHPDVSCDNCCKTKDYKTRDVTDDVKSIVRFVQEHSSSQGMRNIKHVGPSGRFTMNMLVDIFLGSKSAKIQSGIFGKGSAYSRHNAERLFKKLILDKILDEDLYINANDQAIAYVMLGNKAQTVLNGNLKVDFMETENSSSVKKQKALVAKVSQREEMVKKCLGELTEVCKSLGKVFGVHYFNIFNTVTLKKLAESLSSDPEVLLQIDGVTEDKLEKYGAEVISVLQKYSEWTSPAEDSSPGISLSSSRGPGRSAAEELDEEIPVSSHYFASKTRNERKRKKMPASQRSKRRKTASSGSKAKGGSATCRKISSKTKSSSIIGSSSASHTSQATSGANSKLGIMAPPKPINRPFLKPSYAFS
How it was run: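 Forked 20-bp duplex substrate (200 nM, TAMRA/BHQ-2) plus 2 mM ATP added after 15 min compound preincubation with 50 nM enzyme, pH 8.0, poly(dI-dC) 2.5 ug/ml. Strand separation followed by fluorescence (525/598 nm) over 2 h, normalized to enzyme-free and DMSO controls.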

[10] = Validation screen for small molecules that induce DNA re-replication in MCF 10A normal breast cells (AID 463097); also: 0% is about no effect; nearly all actives have a fitted effect of over 60% in size
How it was run: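 Read-out is Hoechst total nuclear intensity by fluorescence scanning imager, flagging increased high-DNA-content nuclei. Compounds were incubated with MCF 10A cells for 48 hr (37 C, 5% CO2) before 40 min staining.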

[11] = Quantitative high throughput screen for delayed death inhibitors of the malarial parasite plastid, 48 hour incubation (AID 488752); also: % is scaled to controls: 0 for no effect and ±100 for the full control effect; nearly all actives have a fitted effect of over 65% in size
How it was run: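 Readout is firefly luciferase luminescence from a reporter integrated into the parasite genome, with lower signal taken as inhibited growth. Infected red cells (0.1% parasitemia, 2% hematocrit final) are cultured with compound for one 48 h cycle at 37 C.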

[12] = target: M-phase phosphoprotein 8 (Homo sapiens) (UniProt Q99549); test: qHTS Validation Assay for Inhibitors for MPP8 Chromodomain Interactions with Methylated Histone Tails (AID 488949); also: potency is read from the fitted curve at half-maximal effect; nearly all actives have a fitted effect of over 55% in size
M-phase phosphoprotein 8 (Homo sapiens), sequence (Q99549 whole entry, looked up): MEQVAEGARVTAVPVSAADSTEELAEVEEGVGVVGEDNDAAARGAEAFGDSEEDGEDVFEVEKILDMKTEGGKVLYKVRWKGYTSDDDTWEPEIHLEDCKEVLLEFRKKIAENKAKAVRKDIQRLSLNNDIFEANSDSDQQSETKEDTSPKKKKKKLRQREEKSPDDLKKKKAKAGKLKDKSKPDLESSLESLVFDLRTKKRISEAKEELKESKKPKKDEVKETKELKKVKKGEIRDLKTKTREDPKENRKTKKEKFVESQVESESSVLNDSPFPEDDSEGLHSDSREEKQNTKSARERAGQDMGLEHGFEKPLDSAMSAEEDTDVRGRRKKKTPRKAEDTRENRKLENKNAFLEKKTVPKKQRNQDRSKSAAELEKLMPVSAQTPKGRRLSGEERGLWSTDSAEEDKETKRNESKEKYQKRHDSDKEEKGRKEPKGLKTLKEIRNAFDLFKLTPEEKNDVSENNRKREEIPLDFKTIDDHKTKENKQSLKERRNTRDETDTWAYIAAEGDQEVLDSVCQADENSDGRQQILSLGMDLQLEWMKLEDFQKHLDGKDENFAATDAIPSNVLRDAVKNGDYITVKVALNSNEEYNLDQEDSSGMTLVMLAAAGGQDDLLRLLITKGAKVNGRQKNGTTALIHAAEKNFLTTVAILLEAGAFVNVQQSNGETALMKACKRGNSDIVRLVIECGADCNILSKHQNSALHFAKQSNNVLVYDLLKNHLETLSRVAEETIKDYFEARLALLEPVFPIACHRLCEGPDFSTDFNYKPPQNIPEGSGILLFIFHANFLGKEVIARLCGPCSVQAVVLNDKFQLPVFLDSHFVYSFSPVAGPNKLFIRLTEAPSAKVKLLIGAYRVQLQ
How it was run: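 AlphaScreen proximity signal from streptavidin donor and Ni-chelate acceptor beads (10 ug/mL each) reported binding of MPP8 to trimethyl-K9 H3(1-18) peptide, both at 50 nM. The complex formed 30 min before a 30 min compound exposure at room temperature, in PBS pH 7.4.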

[13] = target: Transient receptor potential cation channel subfamily V member 1 (Homo sapiens) (UniProt Q8NER1); test: HTS Assay for Compounds that Act as Enhancers of the Vanilloid Receptor 1 (AID 488979); also: 0% is about no effect
Transient receptor potential cation channel subfamily V member 1 (Homo sapiens), sequence (Q8NER1 whole entry, looked up): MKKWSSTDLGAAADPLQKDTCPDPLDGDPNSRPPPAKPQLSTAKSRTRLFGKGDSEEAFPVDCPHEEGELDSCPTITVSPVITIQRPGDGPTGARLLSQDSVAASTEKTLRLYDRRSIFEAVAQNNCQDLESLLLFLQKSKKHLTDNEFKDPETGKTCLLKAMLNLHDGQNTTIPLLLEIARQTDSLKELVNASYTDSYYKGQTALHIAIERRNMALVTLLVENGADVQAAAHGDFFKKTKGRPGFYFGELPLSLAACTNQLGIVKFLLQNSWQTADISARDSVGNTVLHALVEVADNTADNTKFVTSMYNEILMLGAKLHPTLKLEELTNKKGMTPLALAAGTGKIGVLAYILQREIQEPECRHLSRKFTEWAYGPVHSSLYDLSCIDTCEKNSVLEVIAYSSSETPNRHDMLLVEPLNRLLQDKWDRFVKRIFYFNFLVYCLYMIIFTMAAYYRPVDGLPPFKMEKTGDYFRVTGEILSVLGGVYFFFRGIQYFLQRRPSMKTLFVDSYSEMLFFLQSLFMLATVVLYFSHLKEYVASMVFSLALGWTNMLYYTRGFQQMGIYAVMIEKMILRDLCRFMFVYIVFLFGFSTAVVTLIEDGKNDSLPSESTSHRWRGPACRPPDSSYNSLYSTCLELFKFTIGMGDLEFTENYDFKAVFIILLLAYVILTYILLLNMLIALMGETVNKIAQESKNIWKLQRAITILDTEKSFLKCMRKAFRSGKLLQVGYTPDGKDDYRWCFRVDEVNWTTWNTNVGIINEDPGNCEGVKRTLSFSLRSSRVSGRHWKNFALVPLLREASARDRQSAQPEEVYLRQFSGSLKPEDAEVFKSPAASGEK
How it was run: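 Calcium influx kinetics via Fluo-8 (480/520 nm) in TRPV1-expressing cells, 2000/well cultured overnight at 35.5C. Compound-alone read 3 min (agonist phase), followed by EC20 capsaicin challenge for 2 min (enhancer phase).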

[14] = target: Thyrotropin receptor (Homo sapiens) (UniProt P16473); test: qHTS Assay for Antagonists of the Thyroid Stimulating Hormone Receptor (AID 488980); also: series mostly up to about 58 µM; 0% is about no effect
Thyrotropin receptor (Homo sapiens), sequence (P16473 whole entry, looked up): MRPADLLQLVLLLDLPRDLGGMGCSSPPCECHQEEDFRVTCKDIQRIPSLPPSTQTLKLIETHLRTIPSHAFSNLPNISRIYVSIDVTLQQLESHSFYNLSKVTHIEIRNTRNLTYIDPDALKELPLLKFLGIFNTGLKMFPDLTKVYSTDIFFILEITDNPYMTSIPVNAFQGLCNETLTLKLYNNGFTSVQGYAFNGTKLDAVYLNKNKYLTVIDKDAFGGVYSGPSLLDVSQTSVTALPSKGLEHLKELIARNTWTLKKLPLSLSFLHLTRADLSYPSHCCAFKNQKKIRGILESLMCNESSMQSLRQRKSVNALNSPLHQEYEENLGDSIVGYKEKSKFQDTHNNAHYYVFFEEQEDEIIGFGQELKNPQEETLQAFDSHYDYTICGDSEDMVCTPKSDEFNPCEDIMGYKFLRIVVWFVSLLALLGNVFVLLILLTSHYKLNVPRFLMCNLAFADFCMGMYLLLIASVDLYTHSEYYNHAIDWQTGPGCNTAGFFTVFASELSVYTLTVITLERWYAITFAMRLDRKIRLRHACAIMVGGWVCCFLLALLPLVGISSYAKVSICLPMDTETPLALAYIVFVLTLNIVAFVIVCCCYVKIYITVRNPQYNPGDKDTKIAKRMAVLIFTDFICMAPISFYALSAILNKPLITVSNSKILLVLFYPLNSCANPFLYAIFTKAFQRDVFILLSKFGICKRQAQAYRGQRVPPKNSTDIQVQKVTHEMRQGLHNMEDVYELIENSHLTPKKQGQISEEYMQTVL
How it was run: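 Inhibition of cAMP raised by EC80 TSH (4 nM final) was read by HTRF, with lysate cAMP competing against cAMP-d2 for cryptate antibody after 30 min at room temperature. The cells were transfected HEK293 held in phosphodiesterase inhibitor RO 20-1724 at 70 uM.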

[15] = target: Thyrotropin-releasing hormone receptor (Homo sapiens) (UniProt P34981); test: qHTS for Small Molecule Agonists and Allosteric Enhancers of Human TRH Receptor: Validation Screen for Agonists (AID 493127;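 active = calcium activation more than 3 SD above the typical response in the agonist read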;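 also: intracellular calcium rise by fluo-8 fluorescence before TRH EC20 addition; 0% is about no effect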); conditions: TRH receptor agonist cell assay; at 2 µM; stronger effect = higher value
Thyrotropin-releasing hormone receptor (Homo sapiens), sequence (P34981 whole entry, looked up): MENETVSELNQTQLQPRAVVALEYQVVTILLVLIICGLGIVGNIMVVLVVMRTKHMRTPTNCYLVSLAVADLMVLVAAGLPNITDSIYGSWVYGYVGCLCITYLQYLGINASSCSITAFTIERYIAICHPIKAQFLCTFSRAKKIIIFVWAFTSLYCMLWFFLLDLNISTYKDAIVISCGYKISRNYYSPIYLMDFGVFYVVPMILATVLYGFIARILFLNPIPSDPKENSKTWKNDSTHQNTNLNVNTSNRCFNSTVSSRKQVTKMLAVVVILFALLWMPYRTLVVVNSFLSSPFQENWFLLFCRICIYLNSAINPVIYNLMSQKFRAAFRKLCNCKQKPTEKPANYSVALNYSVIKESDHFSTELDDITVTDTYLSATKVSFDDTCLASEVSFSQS
How it was run: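 Cells 2000/well, 10% FCS, 18 h 33.5C/5% CO2 → fluo-8 Ca dye, RT 30 min–1.5 h → FDSS baseline 10 × 1 s → compound added → 230 cycles (1 s/cycle) agonist mode. TRH controls.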

[16] = target: Galactokinase (Homo sapiens) (UniProt P51570); test: qHTS Validation Assay for Inhibitors of Human Galactokinase (GALK) (AID 493189); also: 0% is about no effect
Galactokinase (Homo sapiens), sequence (P51570 whole entry, looked up): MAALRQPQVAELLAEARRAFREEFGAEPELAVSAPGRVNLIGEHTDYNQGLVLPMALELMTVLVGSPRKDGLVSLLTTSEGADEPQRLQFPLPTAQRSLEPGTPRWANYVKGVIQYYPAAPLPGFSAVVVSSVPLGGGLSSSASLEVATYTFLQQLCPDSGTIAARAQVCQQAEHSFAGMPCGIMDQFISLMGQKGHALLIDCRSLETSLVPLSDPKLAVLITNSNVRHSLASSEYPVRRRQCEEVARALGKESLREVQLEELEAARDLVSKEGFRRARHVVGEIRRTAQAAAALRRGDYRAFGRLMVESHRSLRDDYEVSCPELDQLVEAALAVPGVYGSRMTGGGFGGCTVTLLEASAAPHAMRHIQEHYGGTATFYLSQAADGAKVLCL
How it was run: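 Inhibition was measured as remaining ATP, detected by luciferase luminescence after a 1 h room-temperature reaction. Final conditions: 5 nM GALK, 100 uM galactose, 35 uM ATP, pH 8.0 HEPES buffer.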

[17] = Validation screen for small molecules that induce DNA re-replication in SW480 colon adenocarcinoma cells (AID 504364); also: 0% is about no effect
How it was run: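 250 cells/well; compound pinned in; 48 hr, 37 C, 5% CO2; Hoechst added, 40 min; nuclear fluorescence imaged, 405 ex / 500-530 em; re-replication scored as increase in high-intensity nuclei.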

[18] = target: DNA dC->dU-editing enzyme APOBEC-3G (Homo sapiens) (UniProt Q9HC16); test: qHTS for inhibitors of Vif-A3G interactions: Validation (AID 588379); also: 0% is about no effect
How it was run: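 HeLa cells stably expressing Vif and A3G-eYFP, 700 cells/well, incubated overnight at 37 deg C, then exposed to compound overnight at 37 deg C. Inhibition of Vif-mediated degradation read as increased yellow fluorescence (Ex 488/Em 500-530) by laser-scanning cytometry.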

[19] = tested on: Zika virus NS2B-NS3 protease; test: Primary screen GU AMC qHTS for Zika virus inhibitors (AID 1347154);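 also: 0% = no-inhibitor control and -100% = no-enzyme control; nearly all actives have a fitted effect of over 70% in size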
How it was run: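 Fluorogenic AMC-substrate cleavage by noncovalent NS2B-NS3 protease complex (25 nM, pH 8.0 Tris buffer with Tween 20) followed for 15 minutes at room temperature (~20% conversion). Percent inhibition from ex340/em450 signal change, fitted by 4-parameter Hill equation.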

[20] = Primary qHTS for small molecule stabilizers of the endoplasmic reticulum resident proteome: Secreted ER Calcium Modulated Protein (SERCaMP) assay (AID 1508630); also: % is scaled to controls: 0 for no effect and ±100 for the full control effect
How it was run: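 GLuc-SERCaMP-expressing SH-SY5Y cells, pretreated 16 h with compound, are challenged with thapsigargin to empty ER calcium stores; after 4 h, coelenterazine is added directly to the medium and luminescence is imaged.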

CN(C)CCCCSC(=N)N
active: Potency [12] 50.1 µM
inactive: Potency [1] | Potency [2] | Potency [3] | Potency [4] | Potency [5] | outcome [6] | outcome [7] | Potency [8] | Potency [9] | Potency [10] | Potency [11] | outcome [13] | outcome [14] | activation [15] 1.19% | outcome [16] | outcome [17] | Potency [18] | Potency [19] | Potency [20]
